Structures are written as SMILES. Records with an inconclusive call do not appear. Values without a mark were called inactive. Activity calls are given as the source filed them. Calls come from the whole dose curve; as a rule, active = well fitted inhibition curve with a large enough effect; inconclusive = small, poorly fitted or top-dose-only effect; inactive = no such curve, though single readings can be large or run the other way.
Potency is the fitted concentration of half-maximal effect.

The first experiment is described as follows: BET inhibitor-based combinations targeting novel dependencies in MECOM-rearranged (r) AML: OCI-AML3 cell line (AID 2202232).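 For viability (% of control): plate controls were DMSO vehicle wells for no effect and wells without cells for full effect.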 Note: nearly all actives have a fitted effect of over 35% in size. To be noted: CellTiter-Glo luminescence, 48 h; Potency: OCI-AML3 viability; series mostly up to 46 µM. The procedure, abridged: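 Readout: CellTiter-Glo luminescence. Exposure: 48 h, 11 concentrations, 500 cells/well. Metric: AUC and within-line Z-AUC after DMSO/empty-well normalization.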
(In general: In ATP-based viability assays light output follows the ATP content of the culture.)
Turning to `CN1C(=O)[C@@H](NC(=O)c2cc(Cc3ccccc3)on2)COc2ccccc21`, the Potency entry is “inactive”. Same read-out and setting: the result for `O=C(O)c1ccccc1-c1ccc(/C=c2\sc3nc4cc(Br)cnc4n3c2=O)o1` reads “inactive”; that for `CC(=O)CC(c1ccccc1)c1c(O)c2ccccc2oc1=O` (stereo unspecified), “inactive”; that for `CC(C)(c1ccc(OCC(O)CO)cc1)c1ccc(OCC(O)CCl)cc1` (stereo unspecified), “inactive”. Take `CCC[C@H](NC(=O)[C@@H]1[C@H]2CCC[C@H]2CN1C(=O)[C@@H](NC(=O)[C@@H](NC(=O)c1cnccn1)C1CCCCC1)C(C)(C)C)C(=O)C(=O)NC1CC1`: the Potency result is “inactive”. The same measure, in the same setting: the result for `CN(C)N=Nc1nc[nH]c1C(N)=O` reads “inactive”; that for `C[C@@H](C(=O)Nc1ccc(Cl)cc1)C1CCC(c2ccnc3ccc(F)cc23)CC1` (stereo partly specified), “inactive”; that for `CCC(=O)O[C@]1(C(=O)CO)CC[C@H]2[C@@H]3CCC4=CC(=O)CC[C@]4(C)[C@H]3CC[C@@]21C`, “inactive”.

In the case of `C[C@@H](Nc1cc(F)cc(F)c1)c1cc(C(=O)N(C)C)cc2c(=O)cc(N3CCOCC3)oc12`, the Potency is 5.9 µM (active). The same measure, in the same setting: the result for `CN[C@@H](C)C(=O)N[C@@H]1C(=O)N(Cc2c(C)ccc3ccccc23)c2ccc(C#N)cc2N(C(C)=O)[C@H]1C` reads “inactive”; that for `Nc1nc(N)c2nc(-c3cccc(Cl)c3)c(N)nc2n1`, 2.95 µM (active).

The nature of a further experiment: BET inhibitor-based combinations targeting novel dependencies in MECOM-rearranged (r) AML: MV-4-11 cell line (AID 2202233).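 For viability, % of control: plate controls were DMSO for no effect and blank wells for full effect.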 Note: nearly all actives have a fitted effect of over 45% in size. To be noted: MV-4-11 AML viability, CellTiter-Glo luminescence, 48 h; series mostly up to 46 µM. The procedure, abridged: (§1)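 Seeding density was 500 cells/well, and drug exposure lasted 48 hr under standard culture conditions. Read-out used CellTiter-Glo reagent with a 15 min room-temperature incubation before luminescence measurement; AUC and Z-AUC summarize the normalized responses.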
Regarding `CCN(C)S(=O)(=O)Nc1ccc(F)c(C(=O)c2c[nH]c3ncc(-c4cnc(C5CC5)nc4)cc23)c1F`, the Potency was 23.5 µM (active). For `Cc1cc(C)cc(Oc2ccc(CNC(=O)[C@H](C)N)cc2C)c1`, the Potency is 18.6 µM (active).

With `CS(=O)(=O)c1ccc(-c2cnc(NCc3ccco3)n3cnnc23)cc1`, the Potency result was “inactive”. On the same count and under the same terms, as for `CN(C)Cc1cccc(N=C(c2ccccc2)c2c(O)[nH]c3cc(C(=O)N(C)C)ccc23)c1`, the figure is 6.61 µM (active). On the same count and under the same terms, as for `Nc1ncnc2nc(-c3ccc(N4CCOCC4)nc3)cc(-c3cccc(Br)c3)c12`, the figure is 8.33 µM (active); as for `CC1(N)CCN(c2cccnc2NC(=O)c2nc(-c3ncccc3C(F)(F)F)cnc2N)CC1`, 7.42 µM (active).

As for `Nc1nc2cc(-c3ccc4ncc(C(=O)N5CCOCC5)n4c3)ccc2o1`, the Potency was 16.6 µM (active). With `COc1ccccc1C(=O)Nc1cc2c(cc1N1CCNC[C@H]1C)n(C)c(=O)n2C`, the Potency is 5.9 µM (active). On the same count and under the same terms, as for `CC[C@H](Nc1ncnc2nc[nH]c12)c1oc2ccccc2c(=O)c1-c1cccc(F)c1`, the figure is 6.61 µM (active).

In the case of `O=S(=O)(NCCNC/C=C/c1ccc(Br)cc1)c1cccc2cnccc12`, the Potency is 14.8 µM (active). Same read-out and setting: as for `CONC(=O)c1ccccc1Nc1cc(Nc2cc(C)nn2C(C)C)ncc1Cl`, the figure is 14.8 µM (active); as for `CN(C)c1ccc(C(=O)NCCCCCCC(=O)NO)cc1`, 0.59 µM (active); as for `CNCCN(C)Cc1cn[nH]c1-c1ccc(OC2CC(OCCC3CCOCC3)C2)cc1` (stereo unspecified), 20.9 µM (active). Same read-out and setting: as for `CCOC(=O)[C@H](CCc1ccccc1)N[C@H]1CCc2ccccc2N(CC(=O)O)C1=O`, the figure is 7.42 µM (active). In the case of `COc1cc2c(cc1OC)CN(CCc1ccc(-n3nnc(-c4cc(OC)c(OC)cc4NC(=O)c4cc(=O)c5ccccc5o4)n3)cc1)CC2`, the viability, % of control is 93.2% [at 0.315 µM].

`CC[C@H](C)C(=O)O[C@H]1C[C@H](O)C=C2C=C[C@H](C)[C@H](CC[C@@H](O)C[C@@H](O)CC(=O)O)[C@H]21`: the Potency result was “inactive”. `CSC[C@H]1CN(Cc2c[nH]c3c(N)ncnc23)C[C@@H]1O`: the Potency entry is “inactive”.

With `CCCCCCCCCCCC1=C(O)C(=O)C=C(O)C1=O`, the Potency is 13.2 µM (active). As for `Nc1nccc2c1ncn2[C@@H]1C=C(CO)[C@@H](O)[C@H]1O`, the Potency is 0.166 µM (active).

On to `COc1cc2c(NC3CCN(C4CCCCC4)CC3)nc(N3CCCN(C(C)C)CC3)nc2cc1OCCCN1CCCCC1`, for which the Potency is 7.42 µM (active). Still for that read-out and setting: as for `Cc1noc(C)c1-c1ccc(-c2cc(C(N)=O)c(NC(N)=O)s2)c(O[C@H]2CCNC2)c1`, the entry is “inactive”. Same read-out and setting: as for `Nc1nc(F)nc2c1ncn2C1OC(COP(=O)(O)O)C(O)C1O` (stereo unspecified), the figure is 18.6 µM (active); as for `Cc1ccc(NC(=O)[C@H]2CCCN(C(=O)c3c(C)cccc3F)[C@H]2c2ccc(NC3CCCC3)cc2)cc1C(F)(F)F`, “inactive”. In the case of `CC(C)(C(=O)NCC(F)(F)C(F)(F)F)C(=O)N[C@@H]1C(=O)Nc2ccccc2-c2ccccc21`, the Potency entry was “inactive”. Regarding `CC(/C=C1\SC(=S)N(CC(=O)O)C1=O)=C\c1ccccc1`, the Potency result was “inactive”. For the compound `O=c1oc2cc(O)ccc2s1`, the Potency result is “inactive”. In the case of `c1ccc2c(-c3cnn4cc(-c5ccc(OCCN6CCOCC6)cc5)cnc34)ccnc2c1`, the Potency is 4.56 µM (active). As to `CCOc1cc(/C=C2/C(=O)N(c3ccccc3)N=C2C)cc(Cl)c1OCC(=O)OC`, the Potency was 20.9 µM (active).

For the compound `C[C@H]1C[C@H]2[C@@H]3CCC4=CC(=O)C=C[C@]4(C)[C@H]3C(=O)C[C@]2(C)[C@@]1(O)C(=O)CO`, the Potency result is “inactive”.

A further experiment can be described thus: BET inhibitor-based combinations targeting novel dependencies in MECOM-rearranged (r) AML: HNT-34 cell line (AID 2202234).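 For viability (% of control): plate controls were vehicle wells for no effect and cell-free wells for full effect.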 Note: nearly all actives have a fitted effect of over 35% in size. The note with it: HNT-34 AML viability, CellTiter-Glo luminescence, 48 h; series mostly up to 46 µM. The procedure, abridged: as §1
As to `CCN(C)S(=O)(=O)Nc1ccc(F)c(C(=O)c2c[nH]c3ncc(-c4cnc(C5CC5)nc4)cc23)c1F`, the Potency is 4.17 µM (active).

Regarding `CS(=O)(=O)c1ccc(-c2cnc(NCc3ccco3)n3cnnc23)cc1`, the Potency result is “inactive”. `CN(C)Cc1cccc(N=C(c2ccccc2)c2c(O)[nH]c3cc(C(=O)N(C)C)ccc23)c1`: the Potency was 14.8 µM (active). On the same count and under the same terms, the result for `CC1(N)CCN(c2cccnc2NC(=O)c2nc(-c3ncccc3C(F)(F)F)cnc2N)CC1` reads 18.6 µM (active).

`Nc1nc2cc(-c3ccc4ncc(C(=O)N5CCOCC5)n4c3)ccc2o1`: the Potency is 16.6 µM (active). Take `CN(C)c1ccc(C(=O)NCCCCCCC(=O)NO)cc1`: the Potency is 1.18 µM (active).

With `CNCCN(C)Cc1cn[nH]c1-c1ccc(OC2CC(OCCC3CCOCC3)C2)cc1` (stereo unspecified), the Potency is 18.6 µM (active). Still for that read-out and setting: the result for `CCOC(=O)[C@H](CCc1ccccc1)N[C@H]1CCc2ccccc2N(CC(=O)O)C1=O` reads “inactive”. As to `COc1cc2c(cc1OC)CN(CCc1ccc(-n3nnc(-c4cc(OC)c(OC)cc4NC(=O)c4cc(=O)c5ccccc5o4)n3)cc1)CC2`, the viability (% of control) was 93.8% [at 0.315 µM]. On to `CC[C@H](C)C(=O)O[C@H]1C[C@H](O)C=C2C=C[C@H](C)[C@H](CC[C@@H](O)C[C@@H](O)CC(=O)O)[C@H]21`, for which the Potency result is “inactive”. Still for that read-out and setting: the result for `CSC[C@H]1CN(Cc2c[nH]c3c(N)ncnc23)C[C@@H]1O` reads “inactive”; that for `Nc1nccc2c1ncn2[C@@H]1C=C(CO)[C@@H](O)[C@H]1O`, 0.833 µM (active). Same read-out and setting: the result for `Cc1noc(C)c1-c1ccc(-c2cc(C(N)=O)c(NC(N)=O)s2)c(O[C@H]2CCNC2)c1` reads “inactive”; that for `Nc1nc(F)nc2c1ncn2C1OC(COP(=O)(O)O)C(O)C1O` (stereo unspecified), 16.6 µM (active); that for `Cc1ccc(NC(=O)[C@H]2CCCN(C(=O)c3c(C)cccc3F)[C@H]2c2ccc(NC3CCCC3)cc2)cc1C(F)(F)F`, 9.34 µM (active).

On to `CC(C)(C(=O)NCC(F)(F)C(F)(F)F)C(=O)N[C@@H]1C(=O)Nc2ccccc2-c2ccccc21`, for which the Potency entry is “inactive”. Turning to `CC(/C=C1\SC(=S)N(CC(=O)O)C1=O)=C\c1ccccc1`, the Potency result was “inactive”.

For `O=c1oc2cc(O)ccc2s1`, the Potency result is “inactive”. The same measure, in the same setting: as for `c1ccc2c(-c3cnn4cc(-c5ccc(OCCN6CCOCC6)cc5)cnc34)ccnc2c1`, the figure is 8.11 µM (active); as for `CCOc1cc(/C=C2/C(=O)N(c3ccccc3)N=C2C)cc(Cl)c1OCC(=O)OC`, “inactive”. On the same count and under the same terms, the result for `C[C@H]1C[C@H]2[C@@H]3CCC4=CC(=O)C=C[C@]4(C)[C@H]3C(=O)C[C@]2(C)[C@@]1(O)C(=O)CO` reads “inactive”.
